# Pf Dd2 growth: Plasmodium falciparum Dd2 growth inhibition | P. falciparum Dd2 growth, SYBR Green, 72 h | 4.3% of 120,000 active | Potency, µM (series often up to 28.9 µM), inactives show at the top dose activity, negative = inhibition, usual class: inhibitors; active means well fitted inhibition curve with a large enough effect;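 further: plate controls were DMSO vehicle for no effect and reference drug for full effect; nearly all actives have a fitted effect of over 65% in size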
#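 Readout: SYBR Green fluorescence, 485 nm excitation, 535 nm emission, after ~16 h lysis at 37C. Before that, Dd2-infected red cells (2.5% hematocrit) grew 72 h with compound, 29 uM top final concentration.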
# Starred values were filed as active, the others as inactive; i = inactive; [ ] = remark or other dose. Many of the other results were omitted from the sample, so hits are more common in it than they were. Potency means the concentration at half of the fitted maximal effect.
SMILES,Pf Dd2 growth
COCCN1CC(C(=O)N(C)Cc2sccc2C)CCC1=O (stereo not given),-0.8%
Cc1nc(-c2c3n(c(=O)n(CC(=O)NCc4ccc(Cl)cc4)c2=O)CCCCC3)no1,23.3%
CC(C)(C)OC(=O)N1CCC(c2c(C(=O)N3CCN(Cc4ccccc4)CC3)cnn2-c2cccc(Cl)c2)CC1,3.16µM*
CC(=O)N1CCc2cc(Br)cc(S(=O)(=O)CCC(=O)N3CCN(c4cccc(C)c4C)CC3)c21,-24.4%
COC(=O)CNC(=O)C1CCc2nnc(-c3ccc(Cl)cc3Cl)n21 (stereo not given),-11.4%
Cc1nc2cccnc2n1CC1CCCN(C(=O)Nc2cccc(Cl)c2)C1 (stereo not given),i
COc1cccc(OCc2nc3ccccc3n2CCOc2ccccc2)c1,-0.7%
CC1(C)[C@H](Cc2cc(COc3ccccc3)on2)C[C@@H]1NC(=O)NCc1ccccc1,-0.8%[44.1 µM]
CN1CCCCCC(O)c2cc(C(=O)NC3CCCCC3)ccc21 (stereo not given),i
CCCc1noc(-c2cn(C3CCN(C(=O)c4ccc(C#N)cc4)CC3)nn2)n1,12.6µM*
CC1=C[C@@H](CNC(=O)CC(C)(C)CC(=O)O)[C@H](C(C)C)C[C@H]1Cc1nc2ncccc2[nH]1,i
CCOC(=O)C1CCN(C(=O)c2cn3ccnc(-c4ccc(OC)cc4)c3n2)CC1,i
O=C(Cc1ccsc1)Nc1cccc(-c2nnc3n2CCCC3)c1,8.91µM*
COc1ccc(CNC(=O)C[C@@H]2[C@H](O)CCC3[C@](C)(CO)[C@H](OC(=O)NC(C)C)CC[C@]32C)cc1 (stereo not given in full),-22.1%
CC(=O)N1CCCC(Cc2ncc(C)n2C(C)C)C1 (stereo not given),-25.4%
Cc1ccc(CNC(=O)N2CCC(N3C(=O)C4(CCCCC4)C3c3ccncc3)CC2)cc1 (stereo not given),11.2µM*
COc1ccc(C(=O)N[C@H]2C[C@@H](Cc3cc(CN(C)C)on3)C2(C)C)cc1,-16.8%[44.1 µM]
COc1ccc(CN2CCN(c3ncnc4sc5c(c34)CCCC5)CC2)cc1F,-24.8%
CCOc1ccc(NC(=O)Cn2cc(C(=O)c3ccc(OC)cc3)c(=O)c3cc4c(cc32)OCO4)cc1,3.7%
O=C(NCc1ccccc1)[C@@H]1Cc2nc[nH]c2CN1Cc1ccc(Cl)cc1,-9.0%[44.1 µM]
O=C(C1CC1)N(C1CCOCC1)C1CCN(S(=O)(=O)c2ccc(F)c(Cl)c2)CC1,10µM*
Cc1ccc(NC(=O)Cn2cccc2-c2nc(-c3ccccc3)no2)cc1,89.7%
COCCNC(=O)[C@H]1C[C@H](Oc2ccccc2)CN1C(=O)c1cccc(C)c1,-5.2%
COc1ccc(C2(C(=O)N3CC(CO)C4(CCNCC4)C3)CCCCC2)cc1 (stereo not given),-20.1%
C[C@H](O)c1c(-c2ccc(F)cc2)noc1C(=O)N1CCC1,-8.9%[44.1 µM]
SMILES,Pf Dd2 growth
Cc1ccsc1C(=O)N1CCC(n2cc(-c3nc(-c4ccccc4)no3)nn2)CC1,i
COC(=O)CN1C(=O)[C@@H]2C[C@@H](O)CN2C2(CN(C3CCN(C)CC3)C2)C1=O,20.6%[44.1 µM]
O=C(Cc1ccsc1)N1CCC(n2cc(-c3nc(-c4ccccc4)no3)nn2)C1 (stereo not given),-1.2%
COc1ccccc1CNC[C@H]1O[C@@H]2C[C@@H](CC(=O)N3CCC(F)(F)C3)O[C@@H]2[C@@H]1O,14.4%[44.1 µM]
COCCNC(=O)C1COC2(CCN(C(=O)c3ccc(F)cc3)CC2)N1C(=O)c1ccc(C)cc1 (stereo not given),-0.2%
CCCN1CCC2(Cc3ccccc3CN(C(=O)CCCC(=O)O)C2)C1 (stereo not given),-1.5%
CCN(CC)c1cc(CCC(=O)NCCN(C)C2CCCCC2)ccn1,1.58µM*
CCn1nc(CC(C)C)cc1C(=O)NC1CCCN(c2ncccn2)C1 (stereo not given),-2.6%
Cc1cccc(NC(=O)CSc2nc3c([nH]c4ccccc43)c(=O)n2-c2ccc(F)cc2)c1C,4.47µM*
CCS(=O)(=O)Nc1ccc(C(=O)N[C@H]2C[C@@H](C(=O)OC)N(C)C2)cc1,13.6%
Cc1c(CN2CCC(O)(c3ccccc3)[C@H](N3CCCC3)C2)cnn1C (stereo not given in full),0.447µM*
CCOC(=O)c1nc(Nc2ccc(Cl)cc2)c2c(C)noc2n1,16.7%
COC[C@@H]1CN(Cc2ccc(Br)o2)C[C@H]1C(=O)NC1CC1,1.0%
CCc1ccc2nc(N(CCN(CC)CC)C(=O)c3cccs3)sc2c1,-10.1%
CCNC(=O)N(C1CC1)C1CCOC2(CCN(C(=O)Cc3cccc(C)c3)CC2)C1 (stereo not given),1.4%
CN1CCCC2(CCN(C(=O)CCc3ccc(Cl)cc3)C2)C1=O (stereo not given),-4.4%
CCOc1cc2c(cc1OCC)C(CC(=O)O)N(C(=O)Nc1ccccc1C(F)(F)F)CC2 (stereo not given),27.2%
Cc1cccc(C(=O)N2CCCCCNC(=O)CC2c2ccccc2)c1 (stereo not given),-6.3%
CCc1ccc2oc(C(=O)Nc3nonc3CC)c(C)c2c1,-22.3%
O=C(CN1C(=O)C(c2ccccc2)=NC12CCCC2)NCc1ccc(F)cc1,i
Cc1ccccc1CN1C[C@@H](CO)[C@H](c2nc(-c3ccncc3)no2)C1,-19.7%
O=C(Cc1ccc(F)cc1)Nc1cccc(-c2nnc3n2CCCC3)c1,7.08µM*
O=C(Cn1c(-c2cccs2)cc2ccccc21)NCCCN1CCN(c2ccccc2F)CC1,8.91µM*
CCCS(=O)(=O)NCCc1ncc(C)n1Cc1ccccc1,-18.0%
O=C(Nc1cccc(Cl)c1)N1CC(n2cc(COc3ccccc3)nn2)C1,7.94µM*
SMILES,Pf Dd2 growth
CCOc1ccc(C2c3cc(OCC)c(OCC)cc3CC(=O)N2c2ccc(C(=O)O)cc2)cc1OCC (stereo not given),61.1%
O=C(Nc1ccc(-c2nnc3n2CCCC3)cc1)Nc1ccccc1Br,16.0%
Cc1csc(NC(=O)c2nc3c(o2)CCN(Cc2cccc(F)c2)CC3)n1,i
CNC(=O)C1(N2CCC[C@H]2C(=O)N(C)CCN(C)C)CCC1,-1.6%[44.1 µM]
CCOC(=O)c1ccc(NC(=O)CC2Sc3ccc(C(F)(F)F)cc3NC2=O)cc1 (stereo not given),39.8%[0.594 µM]
COc1ccc(-c2nn(-c3ccccc3)cc2CN2CCCC(C)(O)C2)c(F)c1 (stereo not given),i
COCCn1cnc2ccc(OCC3CC3)nc2c1=O,i
COc1ccc(-c2noc([C@@H]3CCCN3C(=O)COc3cccc(C)c3)n2)cc1OC,i
CCc1noc(C)c1C(=O)N1CCCC(CO)(CC=C(C)C)C1 (stereo not given),-12.8%
Cn1nccc1C(=O)NCc1ccc2c(c1)CCN2C(=O)c1ccc(F)cc1,i
Cc1ccc(NC(=O)c2ccc3c(c2)N(C)C2CCCN2C3=O)cc1C (stereo not given),-10.0%
Cc1cccc(CN2CCC(N3CCCC(C(=O)NC4CC4)C3)CC2)c1 (stereo not given),-22.6%
NC(=O)CN1C(=O)CO[C@H]2CN(CC3CCCCC3)C[C@H]21,-15.7%[44.1 µM]
CC(=O)N1CCC(N2C[C@@H](F)[C@@H](OCc3nc4ccccc4o3)C2)CC1,-2.0%[44.1 µM]
CC(C)(C)C1CCc2c(sc(NC(=O)c3ccncc3)c2C(=O)Nc2ccccc2Cl)C1 (stereo not given),14.9%

# Screening results from PubChem BioAssay.
